# Assay outcomes: PubChem BioAssay, National Center for Advancing Translational Sciences (NCATS)
# PINK1 expr mod: PINK1 expression modulation; PINK1 immunofluorescence, high-content cytometry, 24 h; Potency, µM (doses to about 76.6 µM), for inactives: top-dose activation (PINK1 increase), usual class: activators; 0.2% of 410,000 active; AID 624263; active = well fitted activation curve with a large enough effect; inconclusive = small, poorly fitted or top-dose-only effect; cell line not stated here; note: % of control where 0% means no effect; nearly all actives have a fitted effect of over 65% in size
#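 Decision-based qHTS: stable cells, 24 h exposure to five compound concentrations, CCCP as control. Fixed cells stained for PINK1 plus nuclear, mitochondrial and cell markers, cytometer read.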
# Epigenetic reg: epigenetic control regulation, reporter derepression | 0.2% of 280,000 active | murine LDR cells, GFP reporter derepression, 30 h | Potency, µM (series often up to 53.9 µM), inactives show top-dose GFP activation, most hits filed as activators; note: % of control where 0% means no effect; nearly all actives have a fitted effect of over 60% in size
#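 Reporter derepression read as number of fluorescent GFP-positive objects, 20-120 um in size, counted by laser-scanning cytometer. Mouse LDR line with an epigenetically silenced CMV-GFP locus; compound incubation 30 h, 37 C.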
# HTT cytoprotect: protects HTT-Q103 PC12 cells, measured by ATP; 0.14% of 230,000 active; AID 1471; Potency, µM (series often up to 56.4 µM), for the others: cytoprotection (ATP increase), most hits filed as activators; PC12 HTT-Q103 induced, cytoprotection, ATP luminescence, 40 h; note: % of control where 0% means no effect; nearly all actives have a fitted effect of over 45% in size
#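 Compounds added alongside 100 nM tebufenozide, which induces toxic Q103 huntingtin exon 1-GFP in stable PC12 cells; surviving cells quantified by luminescent ATP measurement. Medium: phenol red-free DMEM, 5% equine and 5% calf serum.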
# HTT aggregate: mutant huntingtin aggregation inhibition; PC12 HttQ103-GFP aggregates, Acumen cytometry, 40 h; Potency, µM (top dose mostly 46.1 µM), for the others: top-dose activity change, negative = inhibition, hits mostly inhibitors; 1.1% of 220,000 active; note: % is set by controls: 0 for no effect and ±100 for the full control effect; nearly all actives have a fitted effect of over 60% in size
#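 Huntingtin Q103 exon 1–GFP aggregates in induced PC12 cells (100 nM tebufenozide) were quantified by cytometry from lysates, with compounds dosed in titration.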
# The depositor's hits bear a star; ? = inconclusive; · = no result given; ! = not active in a repeat; [ ] = another dose, or the depositor's remark. Many of the other results were omitted from the sample, so hits are more common in it than they were. Unless noted, calls come from the whole dose curve; as a rule, active = well fitted curve in the direction sought with a large enough effect; inconclusive = small, poorly fitted or top-dose-only effect, or another doubt; inactive = no such curve, though single readings can be large; an effect the other way counts as inactive or inconclusive. Potency is the fitted concentration of half-maximal effect.
SMILES,PINK1 expr mod,Epigenetic reg,HTT cytoprotect,HTT aggregate
O=[N+]([O-])c1c(NCCCO)cc(Sc2nc3ccccc3s2)c2nonc12,17%[38.3 µM],?,-132%,6.3µM*
CCC(C)NC(=O)CSc1nc(-c2cccs2)cc(C(F)(F)F)n1 (centres undefined),·,3%,-13%[10 µM],13µM*
CN(C)c1ccc(/C=C(\C#N)c2nc3ccccc3c(=O)[nH]2)cc1,1%,6.3µM*,·,·
COc1cccc(N2CCN(c3ncnc4c3[nH]c3ccc(F)cc34)CC2C)c1 (centres undefined),-4%,3%,-126%,6.3µM*
CCOC(=O)c1sc(NC(=O)CSc2nc3c(cc2C#N)CCCCC3)c(C#N)c1C,1%,-1%,-25%,5.6µM*
COC(=O)c1cc(C(=O)OC)cc(-n2c(C)cc(C(=O)CC#N)c2C)c1,·,-1%,-8%,26%
Nc1c(C(=O)C2CC2)sc2nc(-c3cccs3)cc(C(F)(F)F)c12,?,3.5µM*,-79%,-26%
O=C(COC(=O)COc1ccc(Cl)cc1Cl)NC1CC1,3%,·,·,·
C=C(C)c1ccc(C(C)(C)NC(=O)NCc2ccco2)cc1,-1%,-1%,8%,20%
CCN1C(=O)N(CC)C(O)(c2ccccc2)C1(O)c1ccccc1 (centres undefined),1%,0%,11%,-22%
COc1ccc(-n2c(-c3ccc(Br)cc3)c[n+]3c2CCC3)cc1,-1%,2%,-21%,?
Cc1noc(C)c1S(=O)(=O)N1CCC(C(=O)Nc2ccc(OC(F)(F)F)cc2)CC1,2%,2%,-23%[10 µM],-3%
CCCCN(c1ccccc1)c1ncnc(N)c1[N+](=O)[O-],9%[38.3 µM],-1%,13%,7.1µM*
CN1CCN(c2nc(-c3cccs3)nc3ccccc23)CC1,-2%,0%,-4%[1.9 µM],-16%
C(=N\Nc1nc(Nc2ccccc2)nc(Nc2ccccc2)n1)/c1ccncc1,-2%,1%,·,·
C=CCOc1ccc(C2c3c(oc4ccccc4c3=O)C(=O)N2CCCN2CCOCC2)cc1 (centres undefined),?,1%,-4%,16%
O=C(C#Cc1ccccc1)c1cccc([N+](=O)[O-])c1,-4%,-1%,-92%,13µM*
OCCN1CCOCCN(CCO)CCN(CCO)CC1,-1%,3%,0%[10 µM],-12%
Cc1cc(O)c(Sc2ncn[nH]2)cc1NS(=O)(=O)c1ccc(Cl)cc1,2%,·,·,·
Cc1ccc(-c2noc(-c3ccccc3NC(=O)C3CC(=O)N(c4cccc(C)c4)C3)n2)cc1 (centres undefined),1%,16µM*,·,·
O=C(Nc1ccc(Br)cc1Cl)NC1CC1,8%,0%,-19%,18µM*
O=S(=O)(Cc1ccccc1)c1nnnn1-c1ccccc1,·,2%,?,·
CCCC(=O)NC(c1ccccc1OC)c1ccc2cccnc2c1O (centres undefined),0%,7.1µM*,-73%[10 µM],?
COc1ccc(C(=O)C[n+]2cc(-c3ccc(OC)cc3)n3c2CCCC3)cc1,2%,0%,3%[10 µM],10µM*
O=P(c1ccccc1)(c1ccccc1)c1nc(-c2ccccc2)oc1NCc1ccccc1,3%,1%,-14%,11µM*
SMILES,PINK1 expr mod,Epigenetic reg,HTT cytoprotect,HTT aggregate
COc1c(N2CCNC(C)C2)c(F)cc2c(=O)c(C(=O)O)cn(C3CC3)c12 (centres undefined),-1%,5%,3.2µM*!,27%
CNC(=O)CN1C(=O)C2C3C=CC(C3)C2C1=O (centres undefined),0%,0%,18%[10 µM],9%
Cc1ccc(-c2nc(C(Cl)Cl)c3ccccc3n2)cc1,-2%,-3%,-80%[10 µM],0.89µM*
COc1cc(OC)c(-c2c3cc(O)c(=O)cc-3oc3cc(O)c(O)cc23)cc1OC,7%,2%,5%[10 µM],4µM*
Cc1cc(Nc2ccccc2)nc(-c2ccccc2O)n1,11%,-1%,-11%[0.074 µM],?
CCc1ccc(/C=c2\s/c(=C\C(=O)C(C)(C)C)[nH]c2=O)cc1,?,4%,-19%,14µM*
COc1cccc(C#Cc2c(C=O)n(C)c3ccccc23)c1,40µM*,·,·,·
O=S1(=O)C=C(Sc2nnc(-c3ccccc3)o2)c2ccccc21,1%[38.3 µM],2%,-114%,4.5µM*
COc1ccc2cc3c(N)nn(C(=O)c4ccc(OC)c(OC)c4)c3nc2c1,6%,-1%,·,·
CC(/C=C1\SC(=S)N(CCC(=O)Nc2ccc(O)cc2)C1=O)=C\c1ccccc1,6%,·,·,·
c1ccc2c(NC3CCNCC3)nc(-c3ccoc3)nc2c1,1%,·,13%,·
Cc1sc2cc3c(c(C(=O)c4ccccc4)[n+]2c1C)-c1cccc2cccc-3c12,?,-1%,·,8.9µM*
COc1cc(C2=NOC(C(=O)NCc3ccco3)C2)cc(OC)c1OC (centres undefined),11µM*,-3%,-70%,-12%
COc1cc(-c2nc(S(=O)(=O)c3ccc(C)cc3)c(N(C)C)o2)cc(OC)c1OC,3%,-3%,0.89µM*,·
COc1ccc(N2C(=O)c3ccccc3NC2c2ccc(OC)c(COc3ccccn3)c2)cc1 (centres undefined),1%,0%,-8%[10 µM],2%
Cn1nc(C(F)(F)F)c(C#N)c1N1CCN(c2ccccc2F)CC1,0%,0%,4%,-17%
CCc1ccc(N=C2N=C(N)c3ccccc32)cc1,1%,-2%,-16%[10 µM],21%
COc1ccc(Cc2nnc(N/N=C/c3ccc(O)cc3)[nH]c2=O)cc1OC,0%,1%,-83%[10 µM],1.1µM*
Cn1cnnc1Sc1nc([N+](=O)[O-])nn1C,0%,2%,-13%[10 µM],-13%[9.22 µM]
O=C(NCc1ccco1)c1cccn2c(=O)c3cc4ccccc4cc3nc12,·,16µM*,-65%,-4%[9.22 µM]
Cc1ccc(S(=O)(=O)NCc2ccc(C(=O)N3CCN(c4ccccn4)CC3)cc2)cc1,-1%,-1%,-5%,8%
CN1CCN(C(=O)c2ccc3c(=O)n(Cc4ccc5c(c4)OCO5)c(=S)[nH]c3c2)CC1,1%,·,·,·
O=C(NC1CCCC1)C(c1ccc(F)cc1)N(Cc1ccc(F)cc1)C(=O)CCl (centres undefined),-4%,-1%,-10%[10 µM],-3%
Cc1c(C(=O)Nc2ccccc2)c2ccc(C(F)(F)F)cc2n1O,45µM*,·,·,·
CCN(CC)c1ncnc2ccc(Br)cc12,-2%,-2%,15%,13µM*
SMILES,PINK1 expr mod,Epigenetic reg,HTT cytoprotect,HTT aggregate
Cc1ccc(C)c(-n2nnnc2Sc2nnnn2-c2ccccc2)c1,-5%,-1%,-88%[10 µM],20µM*
Cc1ccc2oc(-c3ccccc3)c(O)c(=O)c2c1,·,1%,24%[1.9 µM],·
O=C(OCC(=O)c1ccccc1Br)c1ccccn1,-1%,1%,3%[10 µM],-3%
COc1ccc(NC(=O)Nn2cnnc2)cc1OC,1%,·,·,·
Cc1c(C(=O)Nc2ccc(Oc3ccccc3)cc2)sc2nc3n(c(=O)c12)CCC3,1%,-1%,-44%,4.5µM*
Cc1ccc(CNC(=O)CCCc2nnc3n(C)c(=O)c4sccc4n23)cc1,-1%,1%,·,·
O=C(Nc1ncccc1O)C1CCN(S(=O)(=O)c2ccc3ccccc3c2)CC1,4%,·,·,·
